# TLR9-MyD88 block – blocks human TLR9 binding to MyD88. CHO BLA complementation TLR9-MyD88, CCF4 FRET ratio. inhibition, % at 4.98 µM. 340,000 tested, 0.21% active. AID 504734;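 active = inhibition above the mean over all tested compounds plus 3 SD, cut at about 21% in these data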;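 note: 0% = DMSO only wells and 100% = clavulanate BLA inhibitor control wells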
# NTR1 ag – agonists of human neurotensin receptor NTR1. activation, % at 20 µM. P30989. AID 493036. 330,000 tested, 0.17% active. NTR1-U2OS beta-arrestin-GFP spot imaging, agonist mode;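 active = activation at or above 40% of the spot to cytoplasm intensity ratio, with at least 20 cells analyzed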;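 note: 0% = DMSO without peptide and 100% = 100 nM NTR1 peptide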
# ABHD5 PLIN5 PPI – ABHD5-PLIN5 protein interaction inhibition; 360,000 tested, 0.78% active; Q00G26+Q8WTS1; inhibition, % at 4 µM; Split G. princeps luciferase complementation, luminescence, 4 h;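 active = inhibition above the mean inhibition across every tested compound plus 3 SD, cut at about 22% in these data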;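 note: 0% = DMSO only wells and the 100% control is not disclosed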
# Target sequence (Q00G26 whole entry, looked up): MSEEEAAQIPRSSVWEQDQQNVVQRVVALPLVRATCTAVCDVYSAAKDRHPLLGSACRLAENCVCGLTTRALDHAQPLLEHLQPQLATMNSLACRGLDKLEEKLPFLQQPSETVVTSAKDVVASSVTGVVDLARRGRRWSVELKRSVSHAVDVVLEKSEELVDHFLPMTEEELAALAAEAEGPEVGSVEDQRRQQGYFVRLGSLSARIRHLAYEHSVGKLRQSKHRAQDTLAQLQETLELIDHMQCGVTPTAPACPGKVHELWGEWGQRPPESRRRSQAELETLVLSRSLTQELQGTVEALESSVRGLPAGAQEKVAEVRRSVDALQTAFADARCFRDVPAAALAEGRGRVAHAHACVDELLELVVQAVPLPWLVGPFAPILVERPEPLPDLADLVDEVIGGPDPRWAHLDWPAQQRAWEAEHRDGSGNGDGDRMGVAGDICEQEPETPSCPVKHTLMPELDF
# Target sequence (Q8WTS1 whole entry, looked up): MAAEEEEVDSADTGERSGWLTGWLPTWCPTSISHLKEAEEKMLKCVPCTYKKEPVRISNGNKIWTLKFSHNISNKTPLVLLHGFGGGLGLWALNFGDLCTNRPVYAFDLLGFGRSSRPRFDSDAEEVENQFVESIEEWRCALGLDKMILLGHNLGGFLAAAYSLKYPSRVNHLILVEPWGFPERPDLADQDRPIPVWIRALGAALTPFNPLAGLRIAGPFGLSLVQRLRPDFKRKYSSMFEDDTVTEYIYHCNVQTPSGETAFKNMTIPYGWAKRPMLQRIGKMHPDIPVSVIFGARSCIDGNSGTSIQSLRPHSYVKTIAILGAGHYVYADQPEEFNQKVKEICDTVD
# TLR4-MyD88 BLA – inhibitors of human TLR4-MyD88 binding | O00206+Q99836 | HeLa CL3-4 TLR4/MyD88 BLA complementation, FRET ratio | inhibition, % at 8.4 µM | 200,000 tested, 0.18% active | AID 861; in the data active = inhibition above about 25%;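 note: 0% = vehicle and 100% = reference inhibitor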
# NOD2-RIPK2 inh – NOD2-RIPK2 protein interaction inhibition; O43353; CHO BLA complementation NOD2-RIPK2, CCF4 ratio; inhibition, % at 4.98 µM; 360,000 tested, 0.38% active; AID 624267; in the data active = inhibition above about 21%;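 note: 0% = vehicle only and 100% = reference blocker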
# B2AR ag – agonists of human beta-2 adrenergic receptor inducing internalization; P07550; Am2.2-beta2AR cells, FAP receptor internalization, flow cytometry; response, % (concentration not given with the values); 340,000 tested, 0.43% active; AID 504454;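 active = response above a set limit, near 3 SD of response in nonfluorescent compounds, cut at about 42% in these data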
# Beta2AR ag CP1 – human beta-2 adrenergic receptor agonism, cherry pick; shares compounds with B2AR ag; Am2.2-beta2AR cells, FAP surface receptor, flow cytometry; hits give low values; percent response (surface receptor), % at 10 µM; 1,100 tested, 25% active;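 active = surface receptor percent response at or below 58%, roughly 3 SD from nonfluorescent compounds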
# B2AR FAP counter – fluorescence artifact in beta-2AR agonist FAP counterscreen. Am2.2 cells, FAP fluorogen flow cytometry; hits give low values. calls only at 10 µM. shares compounds with B2AR ag. 1,100 tested, under 10 active;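 active = percent response below a set limit in fluorescence channel 1 and below 50% in channel 8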
# ABHD5-PLIN5 conf – ABHD5-PLIN5 interaction inhibition, confirmed; biochemical ABHD5-PLIN5 interaction, luminescence; 2,200 tested, 67% active; shares compounds with ABHD5 PLIN5 PPI; inhibition, % at 4 µM; in the data active = inhibition above about 23%;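 note: 0% = DMSO vehicle wells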
# HNF4 counter – counter-screen for ABHD5-PLIN5 inhibitors: HNF4 split-luciferase; 2,200 tested, 77% active; HNF4 dimerization, luminescence, biochemical; inhibition, % at 4 µM; shares compounds with ABHD5 PLIN5 PPI; AID 651674;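 active = mean inhibition across replicate wells exceeding the computed hit threshold, cut at about 13% in these data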;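 note: light from luciferase halves that rejoin when HNF4 fusion proteins dimerize; 0% = DMSO only wells and the 100% control is not given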
# An asterisk follows results filed as active; i = inactive; . = no result given; ! = repeats disagree. The list is not random: actives were taken first. Their share in the collection is about 1.5%.
SMILES,TLR9-MyD88 block,NTR1 ag,ABHD5 PLIN5 PPI,TLR4-MyD88 BLA,NOD2-RIPK2 inh,B2AR ag,Beta2AR ag CP1,B2AR FAP counter,others
O=C(NC1CCc2ccccc21)c1cc(COc2cncc(Cl)c2)on1 (centres undefined),-14.5,2.3,2.9,.,-1.1,5.4,123.2,i,
Cc1cc(C)nc(Sc2ccc([N+](=O)[O-])cc2[N+](=O)[O-])n1,-4.0,2.3,-1.8,-5.0,9.8,-3.8,.,.,
CCc1ccc(OCc2nnc(-c3ccccc3Br)o2)cc1,-13.8,0.4,3.0,.,-0.8,-1.8,92.2,i,
CC1(C)C2CCC1(CS(=O)(=O)N1CCN(c3ccccc3F)CC1)C(=O)C2 (centres undefined),-6.4,-0.7,-1.1,.,-3.8,71.9*,111.7,i,
COc1cccc(-c2cnc3c(NC(C)=O)cc(-c4ccccc4OC)cn23)c1,.,.,11.4,.,-8.8,.,.,.,
O=C(Nc1ccc2oc(-c3ccccc3F)nc2c1)c1ccccc1F,-8.3,2.0,4.6,.,12.1,13.7,109.7,i,
CCCc1nc2oc3c(NCCCN(C)C)ncnc3c2c2c1CCCC2,.,5.6,5.1,.,2.7,18.0,151.7,i,
CC(=O)Nc1ccc(-c2ccnc3c2CC(C)(C(=O)NCc2ccncc2)O3)cc1 (centres undefined),.,.,8.7,.,-1.8,.,.,.,
Cc1cccc(C)c1NC(=O)CN1CCN(CCCC(c2ccc(F)cc2)c2ccc(F)cc2)CC1,-3.1,21.3,3.2,.,17.5,20.1,104.0,i,
COCC(C)NC(=O)CCS(=O)(=O)c1nc(-c2ccc(OC)cc2)cc(C(F)(F)F)n1 (centres undefined),-8.7,15.2,13.5,-4.6,-10.1,52.6*,24.6*!,i,
Cc1cc(S(=O)(=O)N2CCOCC2)ccc1OCC(=O)Nc1ccc(F)c(Cl)c1,11.9,1.4,-5.5,.,1.4,-0.1,111.5,i,
CCCC(=O)N1CCN(c2ccc(NC(=O)c3ccc([N+](=O)[O-])o3)cc2Cl)CC1,2.9,.,0.4,-2.7,26.6*,42.3*,4.8*,i,
Clc1ccccc1-c1ncnc2ccc(Br)cc12,.,-0.9,-1.6,-12.3,-1.0,95.9*,115.1,i,
CCc1c(-c2ccccc2OC)ncn1Cc1cccc(-c2ccccc2)c1,.,.,5.7,.,8.0,.,.,.,
CCN(CC)/C(=N/S(=O)(=O)c1ccc(C)cc1)c1ccccc1,4.5,3.0,-0.8,8.7,-4.0,77.7*,109.7,i,
CC1(C(=O)NCc2cccs2)CCN1CCc1ccccc1 (centres undefined),.,.,-4.6,.,-8.7,.,.,.,
Nc1nc(NCCO)nc(N2CCCCCC2)c1[N+](=O)[O-],-2.8,-0.2,2.9,.,-4.9,-3.4,.,.,
Cc1nc([N+](=O)[O-])c(Br)n1CC(=O)c1ccc2ccccc2c1,-4.5,21.2,24.5*,4.0,21.9*,42.7*,77.6,i,ABHD5-PLIN5 conf=52.6*;HNF4 counter=36.4*
COC(=O)Nc1ccc(S(=O)(=O)N2CCCc3cccc(O)c32)cc1,6.0,1.7,10.4,-7.3,7.2,52.3*,81.7,i,
CCc1nc2c(OCc3cc(Cl)cc(Cl)c3)cccn2c1N(C)C(=O)c1cccc(OC)c1,.,.,11.4,.,1.0,.,.,.,
Cc1ccc(F)cc1NCC(=O)Nc1ccc(Br)cc1,-32.7,1.1,-6.4,8.7,1.0,79.7*,110.2,i,
S=c1nc2ccccc2c2nc(-c3ccccc3)[nH]n12,0.8,3.6,2.8,3.5,6.2,2.3,.,i,
Cc1[nH]c2ccccc2c1/C=N/Nc1ccccn1,.,.,.,0.5,.,.,.,.,
CCOC(=O)C1CCNC(=O)C1=O (centres undefined),0.3,.,-1.7,.,-4.9,-1.4,.,.,
C#CCn1c2ccccc2c(=O)n1CCOc1ccccc1OC,.,.,4.5,.,-15.9,.,.,.,
SMILES,TLR9-MyD88 block,NTR1 ag,ABHD5 PLIN5 PPI,TLR4-MyD88 BLA,NOD2-RIPK2 inh,B2AR ag,Beta2AR ag CP1,B2AR FAP counter,others
COc1cc2c(cc1Cl)C(=O)C(F)(c1ccccc1)C(=O)N2 (centres undefined),-4.0,-0.6,-3.0,.,7.5,80.6*,13.3*,i,
CCCc1nc2oc3c(Cl)ncnc3c2c2c1CCCC2,0.5,4.4,2.3,.,-13.6,43.6*,90.1,i,
O=C(Cn1nc(-c2ccccc2)ccc1=O)Nc1ccc(NC(=O)c2ccccn2)cc1,-5.5,-1.0,-1.5,5.9,-10.5,125.0*,26.2*,i,
CN(CCCN1CCOCC1)Cc1cn(C)nc1-c1ccccc1F,-7.5,-1.6,-0.2,7.2,-1.1,1.2,130.3,i,
Cc1cc(S(=O)(=O)N2CCOCC2)ccc1OCC(=O)Nc1ccccc1C(F)(F)F,2.5,-0.2,-2.7,.,1.4,-1.2,97.4,i,
CNC(=S)N/N=C(\C)c1ccc(Cl)s1,-6.3,3.5,-2.7,-1.7,-0.2,-2.7,103.4,i,
O=C(CCc1ccc(S(=O)(=O)N2CCOCC2)cc1)Nc1nc(COc2ccccc2)cs1,-5.6,-0.7,-8.5,1.4,-9.5,62.4*,20.0*,i,
O=c1[nH]c2ccccc2cc1CN(Cc1ccco1)S(=O)(=O)c1ccc(F)cc1,-10.3,1.0,6.7,.,3.1,-13.4,142.2,i,
CCc1nc2c(OCc3ccc(OC)cc3)cccn2c1N(C)C(=O)c1ccncc1,.,.,1.3,.,-12.1,.,.,.,
Nc1c(C(=O)Nc2ccccc2)sc2nc3c(c(-c4ccco4)c12)CCC3,5.2,10.4,5.0,8.2,11.8,17.1,.,.,
Cc1ccc(SCc2[nH]nc3c2C2(C(=O)Nc4ccc([N+](=O)[O-])cc42)C(C#N)=C(N)O3)cc1 (centres undefined),-0.1,1.5,8.3,9.7,4.2,84.0*,112.6,i,
Cc1ccc(SCC(=O)Nc2ccc(-c3nnc(-c4ccco4)o3)cc2)cc1,-0.6,1.4,2.8,-1.9,-3.0,81.6*,34.3*,i,
CCCc1nc2oc3c(NCCN(C)C)ncnc3c2c2c1CCCC2,5.8,12.9,5.5,4.7,-0.1,14.4,129.7,i,
N#Cc1ccc(C(C(=O)NC2CCCCC2)n2c(=O)c(-c3ccccc3)nc3ccccc32)cc1 (centres undefined),.,.,2.2,.,-5.4,.,.,.,
